Screens (PubChem BioAssay)
Only some compounds are listed: those with a hit (about 2.8% of all), similar ones and a draw of the others.
TRPM1 prom inh = inhibitors of MITF-driven TRPM1 promoter in melanoma cells | SK-MEL-5 TRPM1 promoter luciferase, 24 h | inhibition, % at 12.5 µM | 0.83% of 330,000 active | AID 488899;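 active = mean inhibition across replicates of 60% or more, whatever share of single replicates reaches that level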
Peg3 promoter = Peg3 promoter activity inhibition | HeLa PEG-Prom luciferase reporter, luminescence, overnight | inhibition, % at 20 µM | 1.7% of 360,000 active | AID 588405;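 active = inhibition of at least 50% at 20 µM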
KKLEB tox = reduces viability of KKLEB cystic fibrosis airway cells; AID 602141; KKLEB CF airway cells viability, ATPlite luminescence, overnight; stronger effect = lower value; cells stimulated with P. aeruginosa culture filtrate; 0.36% of 360,000 active; activity change (cytotoxicity), % at 5 µM;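 active = corrected activity change at or below -50% at 5 µM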
CF NFkB inh = blocks PAF-induced NF-kB reporter in cystic fibrosis cells | KKLEB NF-kB-GFP reporter, GFP fluorescence overnight | inhibition, % at 5 µM | 0.86% of 360,000 active;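 active = at least 50% inhibition at 5 µM, scaled per plate between neutral and stimulator controls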;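 also: PAF is a Pseudomonas aeruginosa culture filtrate used as stimulus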
Shn3 inh set2 = reduces Shn3 3'UTR luciferase signal in osteoblasts | Clone20 osteoblast Shn3 3'UTR firefly luciferase, 24 h | inhibition, % at 12.5 µM | 0.52% of 360,000 active | AID 588674;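 active = mean inhibition of at least 75% with every replicate also reaching 75%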
HIF-2a inh = inhibitors of HIF-2a; 786-0 RCC cells HIF-2a reporter, luciferase luminescence, overnight; inhibition, % at 18.8 µM; 0.72% of 360,000 active; AID 624352;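 active = inhibition of the luminescence signal of 40% or more relative to plate controls, in a single-dose primary screen at 18.75 µM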
A number is an active result; 0 = inactive; - = not tested or not shown.

SMILES	TRPM1 prom inh	Peg3 promoter	KKLEB tox	CF NFkB inh	Shn3 inh set2	HIF-2a inh
CCOc1cc(/C=C/C(=O)Nc2ccc(C(=O)NCCN(CC)CC)cc2)ccc1OCC(C)C	83	104	0	0	0	0
COc1cc2nc(Cl)nc(N3CCCCC3)c2cc1OC	0	0	0	0	0	0
COc1ccccc1/C=N/NC(=O)c1cccc(OC(F)(F)C(F)F)c1	0	0	0	0	0	0
NC(=O)c1ccccc1OCC(=O)Nc1ccc2c(c1)OCCO2	0	0	0	0	0	0
CC(C)CC(=O)Nc1ncc([N+](=O)[O-])s1	0	0	0	0	0	0
COc1cccc(C(=O)N/N=C(/c2ccccc2)c2ccccn2)c1	66	86	0	0	0	0
CCCCC[C@@H]1[C@@H]2C(=C(OCC)C[C@@H]3C(=O)N(c4ccccc4)C(=O)[C@H]23)[C@H](c2ccccc2)N1S(=O)(=O)c1ccc(C)cc1	-	0	0	0	0	0
c1ccc(CNCCCNCCCCNCCCNCc2ccccc2)cc1	0	110	0	0	0	0
O=C(Nc1cccc(S(=O)(=O)NCc2ccco2)c1)c1cc(-c2ccccc2)nc2ccccc12	0	62.3	0	0	0	0
O=[N+]([O-])c1cccc(C=NNc2ccc3ccccc3n2)c1O	79.0	0	0	0	0	0
Nn1c(SCC(=O)Nc2ccc(OC(F)F)cc2)nnc1-c1ccco1	0	0	0	0	0	0
O=C(CSc1ccc(F)cc1)NCCSc1ccccc1	0	0	0	0	0	0
CC1CCCN(S(=O)(=O)c2ccc(C(=O)Nc3ccccc3-c3nc4ccccc4[nH]3)cc2)C1 (configuration not stated)	0	0	-55	68	0	0
CC1=C(C(=O)N2CCCCCC2)CC(CC(=O)NCc2cccc3ccccc23)C(=O)N1CCC1=CCCCC1 (configuration not stated)	-	-	-	-	-	0
COc1ccc(CC2=C(O)c3ccccc3C(=O)C2=O)cc1	0	0	0	0	0	0
Cc1nonc1OCCCNc1ccc([N+](=O)[O-])cc1Cl	0	0	0	0	0	0
OC(CNCC1CCCO1)Cn1c2ccc(Cl)cc2c2cc(Cl)ccc21 (configuration not stated)	0	105.9	0	0	0	0
C/C(=N\NC(=O)C12CCC(C)(C(=O)O1)C2(C)C)c1ccccc1O (configuration not stated)	0	0	0	0	0	0
Cc1cccn2c(=O)c(C=O)c(N3CCC4(CC3)OCCO4)nc12	-	0	0	0	0	0
O=C(O)c1ccccc1C=NNc1ccccn1	0	0	0	0	0	0
COC(=O)c1ccsc1NS(=O)(=O)c1ccccc1	0	0	0	0	0	0
CCCCC[n+]1ccn(C2=C([O-])c3ccccc3C(=O)/C2=N\S(=O)(=O)c2ccc(Cl)cc2)c1	78	0	0	0	0	0
COc1cc(/C=N/NC(=O)CCn2cnc(-c3ccccc3)c2-c2ccccc2)ccc1O	0	53	0	0	0	0
Cc1ccc(C)c2c1CCC(=Cc1ccccc1[N+](=O)[O-])C2=O	-	0	0	0	0	0
O=C1c2ccccc2-c2nnc(-c3ccc(F)cc3)cc21	0	0	0	0	0	0
COc1ccc(N(C(=O)Cn2nnc(-c3ccccc3F)n2)C(C(=O)NCC2CCCO2)c2ccc(Cl)cc2)cc1 (configuration not stated)	0	58.1	0	0	0	0
COc1cccc(/C=C/c2ccc3cccc(O)c3n2)c1OC	0	89.8	0	0	0	0
OC(c1cc(C(F)(F)F)nc2c(C(F)(F)F)cccc12)C1CCCCN1 (configuration not stated)	0	93.5	0	0	0	0
CCCNC1=C(N(C(C)=O)c2cccc(F)c2)C(=O)c2ccccc2C1=O	98.4	84.7	-55.6	81.3	0	73.1
